The text below walks through data of PubChem BioAssay AID504444 (National Center for Advancing Translational Sciences (NCATS), 2011).

Structures are written as SMILES. Several values for one entry are separate records, joined by “and”; a condition that tells them apart may be missing. Equal entries are not always repeated. Screen size: about 360,000 compounds; about 7,500 (2.1%) were called active. Where a call stands in place of a potency, no number is given. About 20% were inconclusive and are not listed. For the sample, actives were picked, then their nearest neighbours and some compounds at random. Values without a mark were called inactive. Calls follow the shape of the dose curve; as a rule, active = well fitted inhibition curve with a large enough effect; inconclusive = small, poorly fitted or top-dose-only effect, or effect the other way; inactive = flat fitted curve, though single readings scatter.
Potency is read from the fitted curve at half-maximal effect.

A short description of the assay: Nrf2 qHTS screen for inhibitors. Also: nearly all actives have a fitted effect of over 60% in size. Conditions: A549 ARE-Fluc reporter, luciferase luminescence, 18-24 h; series mostly up to 46 µM. In outline: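 In this cell-based qHTS, ARE-driven firefly luciferase in A549 cells reports Nrf2 activity; the luminescent signal after BugLite lysis is the measured value, with a prior CellTiter-Fluor read for cell health.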
For the compound `COc1cc(Cl)ccc1Nc1ncc(C(=O)N2CCN(c3ccccc3OC)CC2)c2ccccc12`, the activity change, negative = inhibition is 1.91% [at 9.27 µM].

Take `O=[N+]([O-])c1ccccc1/C=C/CN1CCC(O)CC1`: the Potency entry is “inactive”.

As to `Cc1ccc(S(=O)(=O)N2CCN(c3ncnc4ccccc34)CC2)cc1`, the Potency is 2.31 µM (active) and 8.2 µM (active).

Regarding `Cc1ccc(S(=O)(=O)n2nc(-c3ccc(Cl)cc3)nc2NCc2ccccc2)cc1`, the Potency result is “inactive”.

`CC1Cc2nc(SCC(=O)Nc3ccccc3F)n(C)c(=O)c2S1` (stereo not drawn): the Potency result is “inactive”.

`O=C(OCC#CCSc1nnc(-c2ccco2)o1)c1ccc(F)cc1`: the Potency entry was “inactive”.

Turning to `COc1cc(OC)cc(C(=O)Nc2c(C(=O)Nc3ccc(F)cc3)oc3ccccc23)c1`, the Potency entry was “inactive”.

For `O=C(OCCOc1ccccc1F)c1cc(S(=O)(=O)N2CCOCC2)ccc1F`, the Potency result was “inactive”.

Turning to `COC(=O)c1ccccc1NC(=O)c1ccc(C#N)cc1`, the Potency result is “inactive”.

Turning to `CC(=O)O[C@]1(C(C)=O)CC[C@H]2[C@@H]3C=C(C)C4=CC(=O)CC[C@]4(C)[C@H]3CC[C@@]21C`, the Potency was 0.731 µM (active).

On to `Cc1cccc(C(=O)OCC(=O)Nc2sc3c(c2C#N)CCC3)c1`, for which the Potency entry was “inactive”.

As to `Cc1ccc(-c2nc3ccccn3c2Nc2ccc(F)cc2)o1`, the Potency result was “inactive”.

Take `CC(=O)c1nc2ccccc2n1Cc1ccccc1`: the Potency result was “inactive”.

Regarding `CC1CCCCN1CCCNc1ccc(C(CC(N)=O)NC(=O)c2ccccc2)cc1[N+](=O)[O-]` (stereo not drawn), the Potency entry was “inactive”.

For the compound `O=C(Nc1cccc(NC(=O)c2ccc(Br)cc2)c1)c1ccccc1`, the Potency entry is “inactive”.

Take `Cc1ccc(-c2cn3c(n2)sc2cc(C(=O)NCCCc4ccccc4)ccc23)cc1`: the Potency entry is “inactive”.

With `CCN1C[C@@H]2[C@@H]3C(=O)N(C)C(=O)[C@@H]3[C@](C)(C1=O)N2C(=O)c1ccccc1`, the Potency result was “inactive”.

Regarding `O=C(CN1CCN(c2ccc(Cl)cc2)CC1)c1ccccc1`, the Potency result is “inactive”.

On to `CCOC(=O)c1ccc(NC(=S)N2CCN(c3ccccn3)CC2)cc1`, for which the Potency entry was “inactive”.

Take `CC(=O)Nc1cccc(-c2nc3ccccc3s2)c1C`: the Potency was 7.31 µM (active).

In the case of `COc1ccccc1-c1noc(-c2ccc(NCc3ccccc3)c([N+](=O)[O-])c2)n1`, the Potency result was “inactive”.

With `O=C(CSc1nc2ccccc2c(=O)n1Cc1ccc(F)cc1)NCC1CCCO1` (stereo not drawn), the Potency entry is “inactive”.

In the case of `CC(C)(CNC(=O)c1ccc(Cl)c(S(=O)(=O)N2CCc3ccccc3C2)c1)N1CCOCC1`, the Potency was 13 µM (active).

Turning to `O=C(Nc1ccn(Cc2ccccc2F)n1)c1ccc(COc2ccc(Cl)cc2Cl)o1`, the Potency was 25.9 µM (active).

`CC1Sc2ccc(C(=O)NCc3ccccc3Cl)cc2NC1=O` (stereo not drawn): the Potency entry was “inactive”.

In the case of `CN(C(=O)c1cccc(NC(=O)Cc2cccc(NC(=O)C3CCCN(C(=O)C4CC4)C3)c2)c1)C1CCC1` (stereo not drawn), the Potency result was “inactive”.

In the case of `O=C(C1CCCN(S(=O)(=O)c2ccccc2)C1)N1CCN(c2ccc(F)cc2)CC1` (stereo not drawn), the Potency was 23.1 µM (active).

Consider `COc1cccc(-c2nnc3n(CCc4ccccc4)c(=O)c4ccccc4n23)c1O`, for which the Potency entry was “inactive”.

`CN(C)C(=O)CCc1ccc2c3c([nH]c2c1)[C@]1(CCC2CCCC2)[C@@H](C(=O)N2CCOCC2)C[C@H](CC(=O)NCc2ccco2)C(=O)N1CC3`: the Potency result was “inactive”.

As to `C=CCOC(=O)c1ccccc1C(=O)OCC=C`, the Potency result is “inactive”.

Consider `O=C(c1cc2cc(F)ccc2[nH]1)N1CCN(c2ccc(F)cc2)CC1`, for which the Potency result is “inactive”.

Turning to `COc1ccccc1C(=O)c1ccccc1C(=O)c1ccccc1`, the Potency entry is “inactive”.

As for `COc1ccc(CNc2nc(-c3ccc(Cl)cc3)cc(C(F)(F)F)n2)cc1`, the activity change, negative = inhibition was 0.506% [at 9.27 µM].

As for `C=CCC[C@@H](Cc1ccc(F)cc1)C(=O)OC[C@H](Cc1c[nH]c2ccccc12)NC(=O)[C@@H](CC=C)CC(=O)N(CCO)Cc1ccccc1`, the Potency is 20.6 µM (active).

Turning to `CCS(=O)(=O)N1CCCC(C(=O)NCc2ccc(C)cc2)C1` (stereo not drawn), the Potency result is “inactive”.

In the case of `CCOc1ccc(NC(=O)CN2CCN(CC(=O)Nc3ccc(OC)cc3)CC2)cc1`, the Potency result was “inactive”.

In the case of `Cc1cc(=O)[nH]c(SCc2cccc(F)c2)n1`, the Potency entry was “inactive”.

As for `Cc1oc2c(F)c(F)c(F)c(F)c2c1S(=O)(=O)Nc1cccc(C(F)(F)F)c1`, the Potency is 8.2 µM (active).

On to `CCOc1ccc(NC(=O)c2ccc(NC(=O)COC(=O)c3ccc(NC(=O)CC#N)cc3)cc2)cc1`, for which the Potency result is “inactive”.

Take `O=C(NCc1cccnc1)c1ccc(CS(=O)(=O)c2ccc(Br)cc2)o1`: the Potency was 14.6 µM (active).

Consider `COc1ccccc1CNC(=O)c1ccc(-n2c(C)cc3c2CCCC3)cc1`, for which the Potency result was “inactive”.

Take `COc1ccc(C2Nc3cccc(OC)c3C(=O)N2Cc2ccccc2)cc1COc1ccc(NC(C)=O)cc1` (stereo not drawn): the Potency entry is “inactive”.

`CC(=NNC(=S)N1CCCCCC1)c1ccccn1`: the Potency is 1.16 µM (active).

In the case of `COc1ccc(S(=O)(=O)N2CCc3ccccc32)cc1C(=O)Nc1cc(S(C)(=O)=O)ccc1Cl`, the Potency result is “inactive”.

Turning to `Cc1ccccc1C(=O)NCCN=C1NS(=O)(=O)c2ccccc21`, the Potency result was “inactive”.

As for `COCCn1c(SCC(=O)N2CCCCCC2)nc2c(c1=O)SCC2`, the Potency result is “inactive”.

Take `O=[N+]([O-])c1ccc(N=NNc2ccc([N+](=O)[O-])cc2)cc1`: the Potency result is “inactive”.

In the case of `COc1ccc(CNCCCn2cnc3c(OCc4ccccc4)ncnc32)cc1`, the Potency entry was “inactive”.

On to `COc1ccc(-c2sc3ccc(OC)cc3c2C#Cc2ccccn2)cc1`, for which the Potency result was “inactive”.

For `CCNC(=O)N(CC)C[C@H]1N[C@@](CC)(C(=O)OC)[C@H]2C(=O)N(Cc3ccccc3)C(=O)[C@@H]12`, the Potency result is “inactive”.

For `O=C(C[C@@H]1C/C=C\CCC(=O)OC[C@@H]2CCCN2C1=O)NCCO`, the Potency entry is “inactive”.

Take `COc1cccc(CNC(=O)CCC(=O)N2CC3CCCN3c3ccccc32)c1` (stereo not drawn): the Potency result was “inactive”.

`Cc1ccc(-c2nc(=N)sn2Cc2ccccc2)cc1`: the Potency result is “inactive”.

Turning to `Cc1ccc(S(=O)(=O)N2CCN(c3nc(-n4cnc5ccccc54)nc4ccccc34)CC2)cc1`, the Potency result is “inactive”.

As for `CCOC(=O)C1=C(CN2CCc3ccccc32)NC(=O)NC1c1ccc(Cl)cc1` (stereo not drawn), the Potency is 16.4 µM (active).

Turning to `Cc1ccccc1-n1c(SCC(=O)NCc2cccs2)nnc1-c1ccncc1`, the Potency entry was “inactive”.

For the compound `Cc1cc2c(s1)c1cnn(Cc3cc(F)c(Cl)cc3Cl)c(=O)c1n2C`, the Potency entry was “inactive”.

`COc1ccc(C(=O)CSc2nnnn2C)c(OC)c1`: the Potency entry is “inactive”.

Regarding `COc1cccc(/C=N/Nc2cc(C)nc(-c3ccccc3O)n2)c1O`, the Potency is 14.6 µM (active).

On to `COc1ccc(Cl)cc1NC(=O)Cn1c(=O)c2ccccc2n2nncc12`, for which the Potency entry is “inactive”.

In the case of `CCC(=O)N1CCc2cc(S(=O)(=O)NC(C(=O)Nc3ccc(C(C)=O)cc3)C(C)C)ccc21` (stereo not drawn), the Potency result was “inactive”.

As to `Cc1cc2c(cc3c(SCc4cccc(Cl)c4)nnc(C)n32)o1`, the Potency entry was “inactive”.

For `CCCn1c2ccccc2c2cnn(CC(=O)N(CC)c3cc(C)ccc3C)c(=O)c21`, the Potency result is “inactive”.
